# In PubChem BioAssay AID488857 (Sanford-Burnham Center for Chemical Genomics, 2010):
# Hit rate of the full screen: of about 1,400 compounds, about 560 (40%) were called active. The set was probably picked from earlier hits. This is one part of the list. Unmarked numbers belong to inactive results.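 The calls were made as follows: active = mean inhibition over duplicate tests at 10 µM above 50%; inactive = the rest.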
# Experiment: ASC/caspase-1 reporter retest in S. cerevisiae at one dose, specificity check for NALP1 project (AID 488857)
# Conditions: S. cerevisiae ASC/Caspase-1, beta-galactosidase luminescence, 24 h; at 10 µM; active compounds read high
row,SMILES,inhibition
1,CCN1CCN(c2cc(C(C)C)nc3c(-c4ccccc4)c(C)nn23)CC1,52.5% (active)
2,O=C1C2C3C=CC(C2C(=O)N1CCCO)C1C2C(=O)N(CCCO)C(=O)C2C31 (configuration not stated),40.4%
3,COCCNC(=O)CCc1ccc(S(=O)(=O)Nc2ccc(C)cc2)cc1,25.9%
4,COc1ccc(CCNC(=O)CN2CCC(C)CC2)cc1OC,28.1%
5,c1ccc2sc(Sc3ncnc4sccc34)nc2c1,44.6%
6,O=C(NCc1ccco1)c1cnn2c1NC(c1ccc(Br)cc1)CC2C(F)(F)F (configuration not stated),63.1% (active)
7,CCOC(=O)c1cc(-c2ccc(OC)cc2)nc2c1c(C)nn2CCC#N,49.6%
8,O=C(CCNC(=O)c1ccccc1Cl)Nc1ccc2c(c1)OCO2,34.6%
9,CC(C)C(=O)Nc1ccc(Nc2ccccc2)cc1,68.2% (active)
10,COc1ccc(NCc2ccc([N+](=O)[O-])s2)cc1,30.4%
11,O=C(NCCCn1ccnc1)c1ccc(Br)o1,24.1%
12,Cc1ccc2occ(C(=O)c3ccco3)c(=O)c2c1,84% (active)
13,CN1c2ccccc2Sc2cc(N)ccc21,87.7% (active)
14,O=C(Cc1noc2ccccc12)Nc1ccc(Cl)cc1,61.3% (active)
15,CCCn1nc(NC(=O)c2ccccn2)c2cc3cc(C)ccc3nc21,16.4%
16,COc1ccc(N(C)C2=NS(=O)(=O)c3ccccc32)cc1,29.7%
17,C=C(C)C1CC=C(C)/C(=N/NC(=O)c2ccoc2C)C1 (configuration not stated),36.6%
18,O=C(Nc1nccs1)c1sc2ccccc2c1Cl,80.7% (active)
19,O=C(CCc1nc2ccccc2s1)Nc1ccccc1,80.2% (active)
20,Cc1ccccc1N(CC(=O)N/N=C/c1ccccc1Cl)C(=O)c1ccccc1,35.8%
21,COc1ccc(/C=C(/C(=O)c2cccs2)N2C=CC=CC2=C(C#N)C#N)cc1,51.5% (active)
22,O=C(NN1C(=O)c2cc(Br)ccc2NC1c1cc(Br)cc(Br)c1O)c1ccncc1 (configuration not stated),76.2% (active)
23,CSc1ccc(/C=C/C(=O)c2ccc(NC(C)=O)cc2)cc1,75.5% (active)
24,CN1/C(=C\C(=O)c2cccs2)C(C)(C)c2ccccc21,40%
25,O=S(=O)(/C=C/c1ccccc1)NC1CCCCCCC1,66.8% (active)
26,COC(=O)C1=C(C)NC(C)=C(C(=O)OC)C1c1ccc(OC(=O)c2oc3ccccc3c2C)c(OC)c1,25.6%
27,Cc1ccc(C(=O)NCCc2cccc(Cl)c2)cc1[N+](=O)[O-],73.5% (active)
